# Reference: PubChem BioAssay
# Calls of active or inactive are those of the source.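 Rule for the calls: active = compounds killing one labelled cell type while sparing the other, by normalised counts and ratio limits, not self-fluorescent; inactive = the rest.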
# Assay: differential killing of epithelial or mesenchymal cells, primary screen, imaging, PC-3E GFP, TEM4-18 mCherry, co-culture (AID 1345086);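 note: cells exposed to compound for 72 h before imaging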;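 for red/green cell ratio (normalised): normalised mesenchymal count divided by normalised epithelial count so high means epithelial killing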
# Settings: imaging cell counts, at 1 µM; for red/green cell ratio (normalised): actives lie on both sides, counts scaled to control wells, 1 = unselective
# [1] = measured here: epithelial PC-3E GFP cell survival
# [2] = measured here: mesenchymal TEM4-18 mCherry cell survival
Structure (SMILES),red/green cell ratio (normalised),normalised cell number [1],normalised cell number [2]
CO/C(C)=C1/C(=O)C(CO)OC1O (stereo not given),1.02 (inactive),0.93,0.95
CC(C)CCCC(C)C1CCC2C3=CC[C@H]4C[C@@H](O)CC[C@]4(C)C3CC[C@@]21C (stereo not given in full),0.98 (inactive),1.1,1.08
COC(=O)C[C@H]1C2(C)CC34OC5(C)O[C@]6(C7/C(=C(/OC)C(C)C)C(=O)O[C@@H](c8ccoc8)[C@]7(C)C(OC(=O)C(C)C)[C@@H](OC)[C@]6(O5)C13C)[C@H](OC)[C@@]4(OC)C2OC(C)=O (stereo not given in full),0.95 (inactive),1.04,1
C/C=C/C1=CC(=O)[C@H](O)[C@H]1O,1.04 (inactive),1.04,1.07
CC1(C)C[C@H]2[C@@]1(O)[C@@H](O)C[C@]1(C)[C@H](O)C=C[C@]21CO,0.9 (inactive),1.19,1.07
COC1=N[C@@](OC)(C(C)C)C(=O)N[C@@]1(O)[C@H](O)c1ccccc1,0.8 (inactive),1.21,0.96
CC(CC(=O)N1CCOC1=O)N1C(=S)SC[C@H]1c1ccccc1 (stereo not given in full),0.8 (inactive),1.08,0.87
COC(=O)c1c[nH]c2c(OC)c(F)c(F)cc2c1=O,1.14 (inactive),1.06,1.21
O=C(NCC1O[C@@H](OC2C(NC(=O)OCc3ccccc3)C[C@@H](NC(=O)OCc3ccccc3)[C@H](OC3OC(COS(=O)(=O)O)[C@@H](OS(=O)(=O)O)[C@H](NC(=O)OCc4ccccc4)[C@H]3OS(=O)(=O)O)[C@H]2OS(=O)(=O)O)[C@H](OS(=O)(=O)O)[C@@H](OS(=O)(=O)O)C1OS(=O)(=O)O)OCc1ccccc1 (stereo not given in full),1.03 (inactive),0.88,0.91
C[C@@H]1Cc2cccc(O)c2C(=O)O1,1.03 (inactive),0.83,0.85
O=C(N[C@@H](Cc1ccc(O)cc1)C(=O)O)OCc1ccccc1,0.96 (inactive),1.09,1.04
C[C@@H]1CC[C@@]2(OC1)O[C@H]1CC3C4CC[C@H]5C[C@@H](O)CC[C@]5(C)C4CC[C@]3(C)[C@H]1[C@@H]2C (stereo not given in full),0.88 (inactive),1.17,1.03
C[C@H]1C[C@H]2C(=O)O[C@H]([C@@H](C)CCCC[C@@H](C)O)C[C@@H](O)[C@H](C)C(=O)NC(Cc3ccccc3)C(=O)N2C1 (stereo not given in full),0.93 (inactive),1.14,1.05
CCCCC/C=C/C1=C(CO)[C@H](O)[C@H]2O[C@H]2[C@@H]1O,1 (inactive),1.08,1.08
COc1cc(C(O)CO)oc1C=O (stereo not given),0.86 (inactive),1.08,0.93
CN[C@H]1[C@@H](O[C@@H]2[C@@H](O[C@@H]3[C@@H](O)[C@H](O)[C@@H](N=C(N)N)[C@H](O)[C@H]3N=C(N)N)O[C@H](C)[C@@]2(O)CO)O[C@H](CO)[C@@H](O)[C@@H]1O,0.84 (inactive),1.23,1.03
CC1(C)S[C@@H]2[C@H](NC(=O)C(NC(=O)N3CCNC3=O)c3ccccc3)C(=O)N2C1C(=O)O (stereo not given in full),0.99 (inactive),1.15,1.14
O=C(NCC1O[C@@H](OC2C(NC(=O)c3ccccc3)C[C@@H](NC(=O)c3ccccc3)[C@H](OS(=O)(=O)O)[C@H]2OC2OC(COS(=O)(=O)O)C(OC3OC(CNC(=O)c4ccccc4)[C@@H](OS(=O)(=O)O)[C@H](OS(=O)(=O)O)[C@H]3NC(=O)c3ccccc3)C2OS(=O)(=O)O)[C@H](NC(=O)c2ccccc2)[C@@H](OS(=O)(=O)O)C1OS(=O)(=O)O)c1ccccc1 (stereo not given in full),0.97 (inactive),0.96,0.93
COc1ccc2c(c1)CCC1C2CC[C@@]2(C)C1CC[C@@H]2O (stereo not given in full),0.78 (inactive),1.46,1.14
C[C@H]1[C@H]2CCC3C4CC=C5C[C@@H](N(C)C)CC[C@]5(C)C4CC[C@@]32CN1C (stereo not given in full),0.93 (inactive),0.89,0.83
O=C(O)C(O)[C@H](O)[C@H](O)[C@H](O)[C@H](O)CO (stereo not given in full),1.28 (inactive),1.07,1.37
C[C@H]1CC[C@@H](C(C)(C)O)CC2=C1CC[C@@H]2C,1.27 (inactive),0.71,0.91
CC(C)CCCC(C)C1CCC2C3CC[C@H]4CC(=O)CC[C@]4(C)C3CC[C@]12C (stereo not given in full),0.94 (inactive),1.04,0.97
C#C[C@H](O)COc1ccc(C(=O)O)cc1,1.18 (inactive),0.57,0.68
O=C(Nc1ccccc1)Nc1ccc(CO)cc1,0.81 (inactive),1.24,1.01
CCSC(SCC)[C@@H]1NC(=O)O[C@H]1[C@H](O)[C@H](O)CO,1 (inactive),1.12,1.12
COC(=O)C12C(C(C)=O)OC(CC(O)C1O)C2C (stereo not given),0.97 (inactive),1.04,1.01
Cc1cccc(CN2CCN(C(c3ccccc3)c3ccc(Cl)c(C)c3)CC2)c1 (stereo not given),0.79 (inactive),1.23,0.97
COC1O[C@@H]2O[C@]3(C)CC[C@H]4[C@H](C)CC[C@@H]([C@H]1C)[C@@]24OO3 (stereo not given in full),0.81 (inactive),0.82,0.67
Cc1ccc(S[C@H]2OC(COCc3ccccc3)C(O)[C@@H]3OC(=O)N[C@H]23)cc1 (stereo not given in full),1.07 (inactive),0.9,0.96
